The source of these data is PubChem BioAssay.

This assay is described as follows: EMT-state selective cytotoxicity in co-culture – imaging, PC-3E GFP, TEM4-18 mCherry, primary screen (AID 1345086).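 On all read-outs here: cells exposed to compound for 72 h before imaging.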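 On red/green cell ratio (normalised): normalised mesenchymal count divided by normalised epithelial count so high means epithelial killing.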 As to conditions: PC-3E GFP / TEM4-18 mCherry co-culture, imaging cell counts, at 1 µM; for red/green cell ratio (normalised): actives lie on both sides, counts scaled to control wells, 1 = unselective.
The mark [1] stands for this setting: measured here: epithelial PC-3E GFP cell survival.
[2] abbreviates: measured here: mesenchymal TEM4-18 mCherry cell survival.

Calls of active or inactive are those of the source.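 How the source made its calls: active means compounds killing one labelled cell type while sparing the other, by normalised counts and ratio limits, not self-fluorescent; inactive means the rest.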

With `CCN(CC)CCNc1ccc(CO)c2sc3ccccc3c(=O)c12`, the red/green cell ratio (normalised) was 1.17 (inactive). The compound also had a normalised cell number under setting [1] of 0.63. This compound came in with a normalised cell number under setting [2] of 0.74.

Turning to `CCCCOc1ccc(C(=O)CCN2CCCCC2)cc1`, the red/green cell ratio (normalised) was 1.3 (inactive). For the same compound, the normalised cell number under setting [1] came to 1.09. The same compound gave a normalised cell number under setting [2] of 1.41.

Take `CCOc1ccc(Cc2nccc3cc(OCC)c(OCC)cc23)cc1OCC`: the red/green cell ratio (normalised) is 0.88 (inactive). The normalised cell number under setting [1] worked out at 1. Under setting [2], this compound gave a normalised cell number of 0.88.

For `O=C(O)c1ccccc1OP(=O)(O)O`, the red/green cell ratio (normalised) was 0.9 (inactive). Also, the normalised cell number under setting [1] came to 1.17. This compound gave a normalised cell number under setting [2] of 1.05.

Consider `Cc1cc(O)cc(C)c1Cl`, for which the red/green cell ratio (normalised) was 1.31 (inactive). For the same compound, the normalised cell number under setting [1] was 0.7. For the same compound, the normalised cell number under setting [2] stood at 0.93.

Consider `COC(=O)N/N=C/c1c[n+]([O-])c2ccccc2[n+]1[O-]`, for which the red/green cell ratio (normalised) is 0.65 (inactive). Also, the normalised cell number under setting [1] was 1.24. Also, the normalised cell number under setting [2] was 0.81.

Turning to `Cc1cc(C(C)(C)C)c(O)c(C(C)(C)C)c1`, the red/green cell ratio (normalised) is 0.93 (inactive). Under setting [1], this compound showed a normalised cell number of 1.01. Also, under setting [2], the normalised cell number turned out to be 0.94.

For the compound `Oc1cccc(O)c1`, the red/green cell ratio (normalised) was 1.34 (inactive). The same compound displayed a normalised cell number under setting [1] of 0.71. The compound further came in with a normalised cell number under setting [2] of 0.95.

As for `CO/N=C1\CN(c2nc3c(cc2F)c(=O)c(C(=O)O)cn3C2CC2)CC1CN` (configuration not stated), the red/green cell ratio (normalised) is 0.94 (inactive). Further, the normalised cell number under setting [1] is 1.32. Under setting [2], this compound gave a normalised cell number of 1.24.

As to `C[N+](C)(C)CCOC(N)=O`, the red/green cell ratio (normalised) was 1.21 (inactive). The compound further had a normalised cell number under setting [1] of 0.85. The same compound showed a normalised cell number under setting [2] of 1.03.

On to `O=C1c2ccccc2C(=O)c2c1ccc(O)c2O`, for which the red/green cell ratio (normalised) was 0.87 (inactive). Besides, the normalised cell number under setting [1] is 1.05. The same compound gave a normalised cell number under setting [2] of 0.91.

On to `CC(C)(C)CC(C)(C)c1ccc(O)c(Cc2ccc(Cl)cc2Cl)c1`, for which the red/green cell ratio (normalised) is 0.81 (inactive). The same compound registered a normalised cell number under setting [1] of 1.02. The normalised cell number under setting [2] was found to be 0.82.

Regarding `Cc1cc(=O)[nH]c(=S)[nH]1`, the red/green cell ratio (normalised) is 0.93 (inactive). The normalised cell number under setting [1] amounted to 0.99. This compound returned a normalised cell number under setting [2] of 0.92.

For the compound `CC1CCC(NC(=O)N(CCCl)N=O)CC1` (configuration not stated), the red/green cell ratio (normalised) was 1.17 (inactive). Under setting [1], this compound returned a normalised cell number of 1.17. This compound also registered a normalised cell number under setting [2] of 1.37.

Consider `CCN(CC)CCNC(=O)COc1ccc(OC)cc1`, for which the red/green cell ratio (normalised) is 1.07 (inactive). The same compound registered a normalised cell number under setting [1] of 1.11. Under setting [2], this compound had a normalised cell number of 1.18.

Turning to `COc1ccc(C(=O)c2ccccc2)c(O)c1`, the red/green cell ratio (normalised) was 0.94 (inactive). Further, the normalised cell number under setting [1] turned out to be 1.15. Under setting [2], the normalised cell number turned out to be 1.08.

Turning to `CCO/C([O-])=N/c1c[n+](N2CCOCC2)no1`, the red/green cell ratio (normalised) is 0.9 (inactive). The same compound gave a normalised cell number under setting [1] of 1.04. The same compound showed a normalised cell number under setting [2] of 0.94.

As for `COc1cc2c3cc1Oc1cc(ccc1O)C[C@@H]1c4c(cc(OC)c(O)c4Oc4ccc(cc4)C[C@@H]3N(C)CC2)CC[N+]1(C)C`, the red/green cell ratio (normalised) is 0.97 (inactive). Under setting [1], this compound showed a normalised cell number of 1.08. In addition, the normalised cell number under setting [2] was 1.05.

Regarding `CCN(CCCCOC(=O)c1ccc(OC)c(OC)c1)C(C)Cc1ccc(OC)cc1` (configuration not stated), the red/green cell ratio (normalised) is 1.1 (inactive). This compound also came in with a normalised cell number under setting [1] of 0.88. The normalised cell number under setting [2] was found to be 0.97.

On to `O=C(O)CCCCC1CCSS1` (configuration not stated), for which the red/green cell ratio (normalised) is 0.99 (inactive). This compound registered a normalised cell number under setting [1] of 0.91. For the same compound, under setting [2], the normalised cell number was 0.9.

Take `Cc1c(NC(C)C)c(=O)n(-c2ccccc2)n1C`: the red/green cell ratio (normalised) was 0.88 (inactive). Also, the normalised cell number under setting [1] was found to be 0.91. Under setting [2], this compound yielded a normalised cell number of 0.8.

With `COc1cc(OC)cc(OC)c1`, the red/green cell ratio (normalised) was 0.87 (inactive). This compound displayed a normalised cell number under setting [1] of 1.26. For the same compound, under setting [2], the normalised cell number came to 1.09.

For the compound `O=C(O)c1cc(=O)c2ccccc2o1`, the red/green cell ratio (normalised) was 0.88 (inactive). Under setting [1], the normalised cell number turned out to be 0.88. Also, the normalised cell number under setting [2] was found to be 0.78.

As for `CCCCOc1cc(C(=O)NCCN(CC)CC)c2ccccc2n1`, the red/green cell ratio (normalised) was 0.94 (inactive). For the same compound, under setting [1], the normalised cell number is 1.33. The compound further gave a normalised cell number under setting [2] of 1.25.

In the case of `COc1ccc(-c2cc(C(F)F)nn2-c2ccc(S(N)(=O)=O)cc2)cc1F`, the red/green cell ratio (normalised) is 0.98 (inactive). Moreover, the normalised cell number under setting [1] stood at 1.12. Under setting [2], the normalised cell number is 1.1.

Regarding `C[n+]1c2cc(N)ccc2cc2ccc(N)cc21` (tested in a mixture with another compound), the red/green cell ratio (normalised) is 0.5 (inactive). Under setting [1], this compound showed a normalised cell number of 0.56. The same compound registered a normalised cell number under setting [2] of 0.28.

As for `O=C(COc1ccc(Cl)cc1)N1CCN(Cc2ccc3c(c2)OCO3)CC1`, the red/green cell ratio (normalised) was 0.96 (inactive). Further, the normalised cell number under setting [1] turned out to be 0.94. The normalised cell number under setting [2] worked out at 0.9.

With `CN1CCN(CC(=O)N2c3ccccc3C(=O)Nc3cccnc32)CC1`, the red/green cell ratio (normalised) is 0.9 (inactive). This compound also showed a normalised cell number under setting [1] of 1.08. This compound also yielded a normalised cell number under setting [2] of 0.97.

As to `Cc1c(N(C)C)c(=O)n(-c2ccccc2)n1C`, the red/green cell ratio (normalised) is 0.85 (inactive). The compound also showed a normalised cell number under setting [1] of 1.18. The compound also registered a normalised cell number under setting [2] of 1.

For `CC(=O)Nc1c(I)cc(I)c(C(=O)O)c1I`, the red/green cell ratio (normalised) is 0.94 (inactive). Under setting [1], this compound returned a normalised cell number of 1.19. Also, under setting [2], the normalised cell number was 1.12.

`CC(=O)OCC(COC(C)=O)OC(C)=O`: the red/green cell ratio (normalised) was 1.26 (inactive). This compound returned a normalised cell number under setting [1] of 0.97. Under setting [2], this compound gave a normalised cell number of 1.22.

Take `Cc1ccnc(NS(=O)(=O)c2ccc(N)cc2)n1`: the red/green cell ratio (normalised) is 1.35 (inactive). For the same compound, the normalised cell number under setting [1] is 0.98. The normalised cell number under setting [2] turned out to be 1.33.

For `NC(=O)c1ccccc1O`, the red/green cell ratio (normalised) is 0.96 (inactive). Under setting [1], the normalised cell number was 0.98. This compound also returned a normalised cell number under setting [2] of 0.94.

With `Cc1ccsc1/C=C/C1=NCCCN1C`, the red/green cell ratio (normalised) is 1.28 (inactive). Under setting [1], this compound came in with a normalised cell number of 1.08. Moreover, the normalised cell number under setting [2] is 1.38.

Regarding `CCN(CC)C(=O)N1CCN(C)CC1`, the red/green cell ratio (normalised) is 1.18 (inactive). For the same compound, under setting [1], the normalised cell number was 1.2. This compound returned a normalised cell number under setting [2] of 1.42.

For `COc1ccccc1OCC(O)CO` (configuration not stated), the red/green cell ratio (normalised) is 1.05 (inactive). This compound also came in with a normalised cell number under setting [1] of 1.11. Moreover, the normalised cell number under setting [2] amounted to 1.17.

As to `CO[C@@]1(NC(=O)C(C(=O)O)c2ccc(O)cc2)C(=O)N2C(C(=O)O)=C(CSc3nnnn3C)CO[C@@H]21` (some centres not stated), the red/green cell ratio (normalised) is 0.93 (inactive). This compound had a normalised cell number under setting [1] of 1.2. For the same compound, under setting [2], the normalised cell number turned out to be 1.11.

Take `O=C(OCC(O)CO)c1ccccc1Nc1ccnc2cc(Cl)ccc12` (configuration not stated): the red/green cell ratio (normalised) was 0.94 (inactive). Further, the normalised cell number under setting [1] amounted to 0.84. Under setting [2], this compound showed a normalised cell number of 0.79.

Take `O=c1cc[nH]c(=S)[nH]1`: the red/green cell ratio (normalised) is 0.81 (inactive). Moreover, under setting [1], the normalised cell number was 1.32. Under setting [2], this compound registered a normalised cell number of 1.07.
